Only some compounds are listed: those with a hit (about 10% of all), similar ones and a draw of the others.
KinaseGlo FLuc = Counterscreen for Luciferase (Kinase-Glo TM) Inhibition; Potency, µM (highest dose often 38.3 µM), most hits filed as inhibitors; Luciferin 4-monooxygenase (Photuris pensylvanica), Q27757; AID 1379, 2008; Kinase-Glo luciferase, ATP luminescence, 8 min; 200,000 compounds, 0.28% hits; active = well fitted inhibition curve with a large enough effect; inconclusive = small, poorly fitted or top-dose-only effect; also: nearly all actives have a fitted effect of over 60% in size
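Substrate mix (final 50 mM imidazole pH 7.2, 50 mM KCl, 7 mM MgCl2, 10 uM ATP, 0.01% Tween 20, 0.05% BSA) plus pin-tool compound, then Kinase-Glo detection mix; 8 min ambient, luminescence read.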
IMPase cell inh = qHTS Assay for Identifying the Cell-Membrane Permeable IMPase Inhibitors. CHO-M1 cells, IP1 accumulation, HTRF TR-FRET ratio. inhibition (IP1 accumulation), % at 46.1 µM. 120,000 tested, under 10 active. AID 901, 2007; active = well fitted curve in the direction sought with a large enough effect in the signal ratio, not every such curve was filed as active; inconclusive = small, poorly fitted or top-dose-only effect, or a change in a side signal; inactive = no such curve, though single readings can be large or run the other way; the % refers to the signal ratio;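 also: cells stimulated with carbachol in lithium chloride buffer; higher means more IMPase inhibition seen as more IP1 and lower FRET ratio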
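Carbachol-driven Gq signalling in CHO-M1 cells (2000/well) generates IP1. Compounds that block IMPase raise IP1 and so reduce the FRET signal from Eu-anti-IP1 and d2-IP1 after a 10 min room-temperature lysis.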
HPGD block = qHTS Assay for Inhibitors of HPGD (15-Hydroxyprostaglandin Dehydrogenase). purified HPGD, NADH fluorescence kinetic, PGE2 substrate. Potency, µM, usual class: inhibitors. 15-hydroxyprostaglandin dehydrogenase [NAD(+)] (Homo sapiens), P15428. AID 894, 2007. 150,000 compounds, 4.3% hits
Target sequence (P15428 whole entry, looked up): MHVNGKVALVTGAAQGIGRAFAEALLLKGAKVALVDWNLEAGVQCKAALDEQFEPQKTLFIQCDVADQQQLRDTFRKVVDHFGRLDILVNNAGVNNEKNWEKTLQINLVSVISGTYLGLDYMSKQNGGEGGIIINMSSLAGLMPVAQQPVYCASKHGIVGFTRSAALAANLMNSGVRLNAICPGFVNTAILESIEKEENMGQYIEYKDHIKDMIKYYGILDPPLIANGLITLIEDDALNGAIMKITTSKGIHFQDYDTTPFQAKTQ
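20 nM HPGD preincubated 15 min at room temperature with compound in 50 mM Tris-HCl pH 8, 0.01% Tween 20. Started with 1 mM NAD+ and 30 uM prostaglandin E2; NADH fluorescence (360/450 nm) read 5 times over 30-s intervals, last minus first.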
PNC assembly inh = High Content Assay for Compounds that inhibit the Assembly of the Perinucleolar Compartment; PC3M PTB-GFP, PNC prevalence imaging, 16 h; hits give low values; activity change (PNC), negative = inhibition, % at 10 µM; 140,000 compounds, 3.1% hits; AID 2417, 2010;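 active = readout at or below -70, meaning at least 70% loss of cells showing the perinucleolar compartment, a nuclear body marking cancer cells; inconclusive = readout between -30 and a set limit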
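PC3M cells stably expressing PTB-GFP, 750–1000 cells/well, treated 16 h at 37 °C with compound (23 nl of library stock), in duplicate. After paraformaldehyde fixation and Hoechst stain, imaged at 20x; PNC prevalence scored by image analysis.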
LMNA splice mod = qHTS Assay for Modulators of Lamin A Splicing | HeLa LMNA splicing GFP/RFP minigene ratio, 48 h | 200,000 compounds, 0.01% hits | Potency, µM (highest dose often 46.1 µM), actives largely listed as inhibitors | AID 1487, 2009; active = well fitted inhibition curve with a large enough effect in the signal ratio, with a control signal flat, not every such curve was filed as active; inconclusive = small, poorly fitted or top-dose-only effect, or effect the other way, or a change in a side signal; the % refers to the signal ratio
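S3 HeLa stable clones carrying a lamin A-EGFP splicing minigene plus DsRed2 were seeded at 600 cells/well in Opti-MEM with 2% FBS, pin-dosed and incubated 48 h at 37°C. Acumen cytometry (488 nm) gave the GFP/RFP total-intensity ratio.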
ALDH1A1 inh = qHTS Assay for Inhibitors of Aldehyde Dehydrogenase 1 (ALDH1A1) | Purified ALDH1A1, NADH fluorescence, propionaldehyde substrate | 220,000 compounds, 7.3% hits | Potency, µM (highest dose often 75.3 µM), usual class: inhibitors | AID 1030, 2008 | Aldehyde dehydrogenase 1A1 (Homo sapiens), P00352
Target sequence (P00352 whole entry, looked up): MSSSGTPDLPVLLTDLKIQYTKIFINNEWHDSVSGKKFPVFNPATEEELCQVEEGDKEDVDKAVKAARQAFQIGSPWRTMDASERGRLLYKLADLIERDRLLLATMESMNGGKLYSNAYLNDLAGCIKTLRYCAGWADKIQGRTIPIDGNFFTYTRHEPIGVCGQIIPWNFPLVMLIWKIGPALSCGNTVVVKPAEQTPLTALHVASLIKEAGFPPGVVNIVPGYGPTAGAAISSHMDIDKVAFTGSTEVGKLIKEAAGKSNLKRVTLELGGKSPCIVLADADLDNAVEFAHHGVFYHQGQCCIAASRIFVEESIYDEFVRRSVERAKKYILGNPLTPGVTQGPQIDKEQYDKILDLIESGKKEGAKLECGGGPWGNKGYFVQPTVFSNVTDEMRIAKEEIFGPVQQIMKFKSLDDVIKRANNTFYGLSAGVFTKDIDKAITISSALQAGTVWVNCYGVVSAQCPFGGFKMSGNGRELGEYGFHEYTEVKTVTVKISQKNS
Hits are given with their value; . = inactive; ? = inconclusive; / = not tested or not shown; [ ] = another dose, or the depositor's remark. Unless noted, calls follow the shape of the dose curve; as a rule, active = well fitted inhibition curve with a large enough effect (not every such curve was filed as active); inconclusive = small, poorly fitted or top-dose-only effect, or another doubt; inactive = no such curve, though single readings can be large or run the other way.

SMILES	KinaseGlo FLuc	IMPase cell inh	HPGD block	PNC assembly inh	LMNA splice mod	ALDH1A1 inh
Cc1noc(C)c1C(=O)N1CCC[C@@]2(CCN(C(=O)Nc3ccccc3)C2)C1	.	/	.	/	/	.
CCOc1ccc(NC(=O)CC2C(=O)N(CC)C(=S)N2CCNC(C)=O)cc1 (stereo not given)	.	/	.	.	.	.
COc1ccc(C(=O)Nc2ccc3[nH]c(-c4cccc(OC)c4)cc(=O)c3c2)cc1	.	/	.	-119	?	.
CCOC(=O)/C=C/CCC/C=C/C(=O)c1ccccc1	.	/	.	/	/	.
CCOC(=O)/C(C#N)=C/c1cc2ccc(C)cc2nc1Cl	.	/	?	.	?	?
CCC(=O)N1C2=C(c3ccccc3[C@@H]1CC(=O)Nc1ccc3ccccc3c1)[C@@H]1C(=O)N(c3ccccc3)C(=O)[C@@H]1[C@H](C)C2	.[7.66 µM]	/	.	/	?	.[13.5 µM]
COc1ccc(NC(=O)CSC2=Nc3ccccc3C3=NC(CCC(=O)NCc4cccs4)C(=O)N23)cc1 (stereo not given)	/	/	/	/	.	/
O=C(COc1ccc(Br)cc1Cl)NC1CCCCC1	.	/	11µM	.	?	.
Cc1ccccc1OCc1nc(-c2ccc(NC(=O)c3cccs3)cc2)no1	.	/	.	.	.	?
COc1ccc(N(C)C2=NS(=O)(=O)c3ccccc32)cc1	.	.	.	-101	.	.
COc1ccccc1NC(=O)CN1C(=O)CCS(=O)(=O)c2ccccc21	.	.	.	?	.	.
Cc1ccc(N=CC2=C(O)CC(C)(C)CC2=O)nc1	.	.	.	.	.	?
O=C(CSc1nc2ccsc2c(=O)n1Cc1ccccc1F)NCc1ccccc1Cl	/	/	/	/	.	/
CCOc1ccc(N(CC(=O)Nc2ccc(OC)cc2)S(C)(=O)=O)cc1	.	.	.	.	.	18µM
CCCN1C(=O)c2cc(C(=O)Nc3ccc(OC)cc3OC)ccc2C1Nc1ccc(OC)cc1OC (stereo not given)	/	/	/	/	/	25.1µM
Cc1cc(C)c2nc(N3CCC(C(=O)N4CCN(c5ncccn5)CC4)CC3)sc2c1	.	.	.	.	.	?
Cc1cnc(CNc2nc(-c3ccc(C(=O)N(C)C)cc3)nc3ccccc23)cn1	.	/	14.1µM	/	.	.
CCOc1ccccc1NC(=O)Cn1cnc2c1c(=O)n(C)c(=O)n2C	/	.	/	/	/	/
CN(c1ccccc1)S(=O)(=O)c1ccc(C(=O)NCC2CCCO2)cc1 (stereo not given)	.	.	.	.	.	.
COc1ccc(-c2c(C)nn(-c3ccccc3)c2N)cc1	.	.	20µM	.	.	.
O=C(CSc1ncn[nH]1)Nc1nnc(-c2ccccc2)s1	.	.	.	.	?	28.2µM
COc1ccc(Br)cc1/C=c1\sc2nc(-c3ccco3)nn2c1=O	.	.	14.1µM	.	.	28.2µM
C=CCC(O)(/C=C/c1ccccc1)c1ccccc1 (stereo not given)	.	/	.	/	/	.
COc1cc(OC)c(NS(=O)(=O)c2cc3c(cc2C)N(C(C)=O)CCO3)cc1Cl	/	/	/	/	.	/
CC(=O)N1CCC2(CC1)C(C#N)=C(N)Oc1n[nH]c(CSc3ccc(C)cc3)c12	.	.	.	?	.	10µM
SMILES	KinaseGlo FLuc	IMPase cell inh	HPGD block	PNC assembly inh	LMNA splice mod	ALDH1A1 inh
COc1ccc(C(N)=S)c(OC)c1	.	/	40µM	.	.	13µM
O=C(Cc1coc2ccc3ccccc3c12)Nc1nnc(C2CC2)s1	/	?	/	-100.4	?	.
COc1ccc(S(=O)(=O)NCC2CCCN(C(=O)C3CCCC3)C2)cc1 (stereo not given)	.	/	/	/	.	3.55µM
CS(=O)(=O)N1CCC(C(=O)NCCC2=CCCCC2)CC1	.	.	.	.	.	?
CCn1c(SCC(=O)Nc2cc(C)on2)nnc1-c1ccccc1	.	?	.	.	.	.
CC1CCN(CCCCOc2ccccc2Br)CC1	.	/	.	.	?	?
Cc1ccc(NNC(=O)c2cc(C(C)(C)C)nn2Cc2ccccc2)cc1	/	/	/	/	/	15µM
O=C(c1ccco1)N1CCC2(CCCN(c3ccncc3)C2)CC1	.	/	.	/	/	3.55µM
CCOC(=O)C1CCN(C(=O)c2ccc(NC(=O)C3CCCO3)cc2)CC1 (stereo not given)	.	.	25.1µM	.	.	.
Cc1cccc(C(=O)OCc2cc(=O)n3ccsc3n2)c1	/	/	/	/	.	/
c1ccc(C(c2ccccc2)N2CCN(c3nc4ccccc4n4cnnc34)CC2)cc1	/	.	/	.	?	14µM
O=c1[nH]c(/C=C2\C=Nc3ccccc32)c(O)n1Cc1ccccc1F	.	/	/	/	.[9.22 µM]	13µM
CN(C)Cc1cc(C(C)(C)C)ccc1-c1ccc(C(C)(C)C)cc1CN(C)C	.[7.66 µM]	/	.	/	/	.[13.5 µM]
CC(=O)Cc1nsc(NC(=O)c2ccccc2Cl)n1	.	/	/	/	/	?
O=[N+]([O-])c1cccc(Cl)c1	/	/	.	/	/	25.1µM
O=C(NC(=S)Nc1ccc(N2CCCCC2)cc1)c1ccc2c(c1)OCCO2	.	/	28.2µM	.	?	10µM
N#C/C(=C\c1cn[nH]c1-c1ccc(Cl)cc1)C(=O)NCc1ccccc1	.	.	?	?	.	22µM
CCOC(=O)C(Oc1ccc(=O)n(-c2ccccc2)n1)C(C)=O (stereo not given)	.	.	.	.	.	17.8µM
Cc1nc(NS(=O)(=O)c2ccc(Br)cc2)c2c3c(sc2n1)CCC3	.	.	.	.	.	12.6µM
CCOc1ccc2c(C)c(Cl)c(=O)oc2c1	.	.	?	.	.	?
COc1ccc(CC(=O)Nc2ccc(-c3nnc(-c4ccccc4)o3)cc2)cc1OC	.	.	?	.	.	3.5µM
CN(CC(=O)N1CCCCCC1)S(=O)(=O)c1ccc(Br)s1	.	.	22µM	.	.	?
O=C(CCNS(=O)(=O)c1cccc2nonc12)N1CCN(c2cccc(Cl)c2)CC1	.	.	.	?	.	2µM
Cn1ncc2c(Cl)ncnc21	.[7.66 µM]	/	.	/	/	.[13.5 µM]
CCCCOCC1CN(c2ccccc2)C(=O)CS1 (stereo not given)	.	.	.	.	.	13µM
